# Experimental data as given in the supplement of paper PMC8728848.
# Only a selection was taken, and the strongest signals are over-represented in it overall.
# B1: R2-fiber (Pseudomonas aeruginosa), Q9S576 (protein)
# chain: HHHHHHKVAKDLVVSLAYQVRTEDGVLVDESPVSAPLDYLHGHGSLISGLETALEGHEVGDKFDVAVGANDAYGQYDENLVQRVPKDVFMGVDELQVGMRFLAETDQGPVPVEITAVEDDHVVVDGNHMLAGQNLKFNVEVVAIREATEEELAHGHVHGAHDHHHDHDHDGCCGGHGHDHGHEHGGEGCCGGKGNGGCGCHENLYFQGVTAGMALAATDIPGLDASKLVSGVLAEQRLPVFARGLATAVSNSSDPNTATVPLMLTNHANGPVAGRYFYIQSMFYPDQNGNASQIATSYNATSEMYVRVSYAANPSIREWLPWQRCDIGGSFTKEADGELPGGVNLDSMVTSGWWSQSFTAQAASGANYPIVRAGLLHVYAASSNFIYQTYQAYDGESFYFRCRHSNTWFPWRRMWHGGDFNPSDYLLKSGFYWNALPGKPATFPPSAHNHDVGQLTSGILPLARGGVGSNTAAGARSTIGAGVPATASLGASGWWRDNDTGLIRQWGQVTCPADADASITFPIPFPTLCLGGYANQTSAFHPGTDASTGFRGATTTTAVIRNGYFAQAVLSWEAFGR
# Experiments:
# Assay in all cases: glycan array binding signal (z-score within array); higher = stronger binding
# Settings in all cases: glycan notation: IUPAC condensed, linker removed
# [1] = target: Fuc(a1-2)Gal(b1-3)GalNAc(a1-3)[Fuc(a1-2)]Gal(b1-4)GlcNAc
# In short: (§1)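 Glycan array binding is given as a within-array Z-score, which can be read as non-binding when negative. The arrays, 3228 of them, came from the Consortium for Functional Glycomics database and were retained only where the protein sequence was available. Z-scores were averaged across arrays of the same protein sequence at different concentrations or buffers and across linkers.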
# [2] = target: Fuc(a1-2)Gal(b1-4)GlcNAc
# In short: as §1
# [3] = target: Fuc(a1-2)Gal(b1-4)GlcNAc(b1-3)Gal(b1-4)GlcNAc(b1-2)Man(a1-3)[Fuc(a1-2)Gal(b1-4)GlcNAc(b1-3)Gal(b1-4)GlcNAc(b1-2)Man(a1-6)]Man(b1-4)GlcNAc(b1-4)GlcNAc
# In short: as §1
# [4] = target: Fuc(a1-2)Gal(b1-4)GlcNAc(b1-6)GalNAc
# In short: as §1
# [5] = target: Fuc(a1-2)Gal(b1-4)[Fuc(a1-3)]GlcNAc(b1-3)[Neu5Ac(a2-6)Gal(b1-4)GlcNAc(b1-6)]Gal(b1-4)Glc
# In short: as §1
# [6] = target: Fuc(a1-2)[Gal(a1-3)]Gal(b1-4)GlcNAc(b1-3)[Fuc(a1-2)[Gal(a1-3)]Gal(b1-4)GlcNAc(b1-6)]GalNAc
# In short: as §1
# [7] = target: Fuc(a1-2)[GalNAc(a1-3)]Gal(b1-3)GlcNAc(b1-2)Man(a1-3)[Fuc(a1-2)[GalNAc(a1-3)]Gal(b1-3)GlcNAc(b1-2)Man(a1-6)]Man(b1-4)GlcNAc(b1-4)[Fuc(a1-6)]GlcNAc
# In short: as §1
# [8] = target: Fuc(a1-2)[GalNAc(a1-3)]Gal(b1-4)[Fuc(a1-3)]GlcNAc(b1-3)GalNAc
# In short: as §1
# [9] = target: Fuc(a1-3)[Gal(b1-4)]GlcNAc(b1-6)GalNAc
# In short: as §1
# [10] = target: Gal(a1-3)Gal
# In short: as §1
# [11] = target: Gal(a1-3)Gal(b1-3)GlcNAc(b1-6)GalNAc
# In short: as §1
# [12] = target: Gal(a1-3)Gal(b1-4)Glc
# In short: as §1
# [13] = target: Gal(b1-3)Gal(b1-4)GlcNAc
# In short: as §1
# [14] = target: Gal(b1-3)GalNAc
# In short: as §1
# [15] = target: Gal(b1-3)GlcNAc(b1-3)Gal(b1-4)GlcNAc(b1-6)[Gal(b1-3)GlcNAc(b1-3)]Gal(b1-4)Glc
# In short: as §1
# [16] = target: Gal(b1-3)GlcNAc(b1-3)Gal(b1-4)[Fuc(a1-3)]GlcNAc
# In short: as §1
# [17] = target: Gal(b1-3)[Fuc(a1-4)]GlcNAc(b1-2)Man
# In short: as §1
# [18] = target: Gal(b1-3)[Fuc(a1-4)]GlcNAc(b1-3)Gal(b1-4)[Fuc(a1-3)]GlcNAc
# In short: as §1
# [19] = target: Gal(b1-4)GlcNAc(b1-3)Gal(b1-4)GlcNAc(b1-2)[Gal(b1-4)GlcNAc(b1-3)Gal(b1-4)GlcNAc(b1-6)]Man(a1-6)[Gal(b1-4)GlcNAc(b1-3)Gal(b1-4)GlcNAc(b1-2)Man(a1-3)]Man(b1-4)GlcNAc(b1-4)GlcNAc
# In short: as §1
# [20] = target: Gal(b1-4)GlcNAc(b1-3)Gal(b1-4)GlcNAc(b1-3)Gal(b1-4)GlcNAc
# In short: as §1
# [21] = target: Gal(b1-4)GlcNAc(b1-3)GalNAc
# In short: as §1
# [22] = target: Gal3S(b1-4)Glc
# In short: as §1
# [23] = target: Gal3S(b1-4)[Fuc(a1-3)]Glc6S
# In short: as §1
# [24] = target: GalNAc3S(b1-4)GlcNAc
# In short: as §1
# [25] = target: GlcNAc(b1-2)[GlcNAc(b1-6)]Man(a1-6)[GlcNAc(b1-2)Man(a1-3)]Man(b1-4)GlcNAc(b1-4)[Fuc(a1-6)]GlcNAc
# In short: as §1
# [26] = target: GlcNAc(b1-3)Gal(b1-4)GlcNAc
# In short: as §1
# [27] = target: GlcNAc(b1-3)Gal(b1-4)GlcNAc(b1-2)Man(a1-3)[GlcNAc(b1-3)Gal(b1-4)GlcNAc(b1-2)Man(a1-6)]Man(b1-4)GlcNAc(b1-4)GlcNAc
# In short: as §1
# [28] = target: GlcNAc(b1-3)Gal(b1-4)GlcNAc(b1-3)Gal(b1-4)GlcNAc
# In short: as §1
# [29] = target: GlcNAc(b1-3)Gal(b1-4)GlcNAc(b1-6)[Gal(b1-3)]GalNAc
# In short: as §1
# [30] = target: GlcNAc(b1-3)[GlcNAc(b1-6)]GalNAc
# In short: as §1
# [31] = target: GlcNAc(b1-4)GlcNAc(b1-4)GlcNAc(b1-4)GlcNAc(b1-4)GlcNAc(b1-4)GlcNAc
# In short: as §1
# [32] = target: GlcNAc6S(b1-3)Gal(b1-4)GlcNAc
# In short: as §1
# [33] = target: Man(a1-2)Man(a1-3)[Man(a1-2)Man(a1-6)]Man(a1-6)[Man(a1-2)Man(a1-2)Man(a1-3)]Man
# In short: as §1
# [34] = target: Man(a1-3)[Man(a1-6)]Man(b1-4)GlcNAc(b1-4)[Fuc(a1-6)]GlcNAc
# In short: as §1
# [35] = target: Neu5Ac(a2-3)Gal
# In short: as §1
# [36] = target: Neu5Ac(a2-3)Gal(b1-3)GalNAc
# In short: as §1
# [37] = target: Neu5Ac(a2-3)Gal(b1-4)GlcNAc(b1-2)Man(a1-3)[Neu5Ac(a2-3)Gal(b1-4)GlcNAc(b1-2)Man(a1-6)]Man(b1-4)GlcNAc(b1-4)[Fuc(a1-6)]GlcNAc
# In short: as §1
# [38] = target: Neu5Ac(a2-3)Gal(b1-4)GlcNAc(b1-3)Gal(b1-4)GlcNAc(b1-3)[Neu5Ac(a2-3)Gal(b1-4)GlcNAc(b1-3)Gal(b1-4)GlcNAc(b1-6)]GalNAc
# In short: as §1
# [39] = target: Neu5Ac(a2-3)Gal6S(b1-4)[Fuc(a1-3)]GlcNAc
# In short: as §1
# [40] = target: Neu5Ac(a2-3)[GalNAc(b1-4)]Gal(b1-4)GlcNAc
# In short: as §1
# [41] = target: Neu5Ac(a2-6)Gal(b1-4)GlcNAc
# In short: as §1
# [42] = target: Neu5Ac(a2-6)Gal(b1-4)GlcNAc(b1-6)[Gal(b1-3)GlcNAc(b1-3)]Gal(b1-4)Glc
# In short: as §1
# [43] = target: Neu5Ac(a2-8)Neu5Ac(a2-8)Neu5Ac(a2-8)Neu5Ac(a2-3)[GalNAc(b1-4)]Gal(b1-4)Glc
# In short: as §1
# [44] = target: Neu5Ac9Ac(a2-3)Gal(b1-4)GlcNAc
# In short: as §1
# [45] = target: Neu5Gc(a2-3)Gal(b1-3)GlcNAc
# In short: as §1
binder,measurement,setting,value
B1,glycan array binding signal (z-score),[1],2.11
same,glycan array binding signal (z-score),[2],0.297
same,glycan array binding signal (z-score),[3],-1.36
same,glycan array binding signal (z-score),[4],-0.579
same,glycan array binding signal (z-score),[5],-0.021
same,glycan array binding signal (z-score),[6],2.68
same,glycan array binding signal (z-score),[7],-0.288
same,glycan array binding signal (z-score),[8],3.46
same,glycan array binding signal (z-score),[9],2.09
same,glycan array binding signal (z-score),[10],0.366
same,glycan array binding signal (z-score),[11],0.045
same,glycan array binding signal (z-score),[12],-0.505
same,glycan array binding signal (z-score),[13],-0.114
same,glycan array binding signal (z-score),[14],-0.235
same,glycan array binding signal (z-score),[15],0.141
same,glycan array binding signal (z-score),[16],0.162
same,glycan array binding signal (z-score),[17],-0.063
same,glycan array binding signal (z-score),[18],2.1
same,glycan array binding signal (z-score),[19],2.06
same,glycan array binding signal (z-score),[20],0.018
same,glycan array binding signal (z-score),[21],-1.43
same,glycan array binding signal (z-score),[22],-0.16
same,glycan array binding signal (z-score),[23],0.853
same,glycan array binding signal (z-score),[24],-0.587
same,glycan array binding signal (z-score),[25],14.6
same,glycan array binding signal (z-score),[26],-0.499
same,glycan array binding signal (z-score),[27],0.012
same,glycan array binding signal (z-score),[28],0.586
same,glycan array binding signal (z-score),[29],0.122
same,glycan array binding signal (z-score),[30],0.283
same,glycan array binding signal (z-score),[31],-0.525
same,glycan array binding signal (z-score),[32],-0.144
same,glycan array binding signal (z-score),[33],-0.717
same,glycan array binding signal (z-score),[34],-0.775
same,glycan array binding signal (z-score),[35],2.35
same,glycan array binding signal (z-score),[36],-0.092
same,glycan array binding signal (z-score),[37],5.23
same,glycan array binding signal (z-score),[38],-0.406
same,glycan array binding signal (z-score),[39],5.49
same,glycan array binding signal (z-score),[40],-0.151
same,glycan array binding signal (z-score),[41],3
same,glycan array binding signal (z-score),[42],0.031
same,glycan array binding signal (z-score),[43],0.115
same,glycan array binding signal (z-score),[44],-1.16
same,glycan array binding signal (z-score),[45],-0.167
